PubChem BioAssay
Values joined by “and” are separate entries in the source; they are usually repeats but may differ in a detail not shown here. Identical values can stand only once. Active and inactive are the calls of the source. Unless noted, no rule for the calls is given here.

Assays:
[1] = resazurin metabolic signal in HepG2 cells – cell-based, resazurin fluorescence, 24 h, PK04 Diversity Set, profiling panel (AID 1172); details: HepG2 viability, higher = more signal; also: test concentration not given here
[2] = budding yeast growth changes without added modifier – OD600, strain BY4716, 24 h, basal condition, primary screen (AID 1173); details: S. cerevisiae BY4716 growth, OD600, 24 h; higher = more signal, called active from +8 up or from −8 down
[3] = viability profiling in MM1S myeloma cells – cell-based, resazurin fluorescence, basal, 24 h, PK04 Diversity Set, profiling panel (AID 1174); details: higher = more signal, called active from +8 up or from −8 down;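 also: MM1S multiple myeloma cell line; test concentration not given here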
[4] = biological target: Dihydroorotate dehydrogenase (quinone), mitochondrial (Plasmodium falciparum (isolate 3D7)) (UniProt Q08210); assay: inhibition of P. falciparum DHODH – biochemical, C-terminal His tag, absorbance 600 nm, primary screen (AID 1175); details: PfDHODH enzyme, DCIP absorbance 600 nm; higher = more signal, called active from +8 up or from −8 down;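 also: recombinant parasite enzyme with a five histidine tag at its C terminus; test concentration not given here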
[5] = inhibition of PAO1 biofilm formation – strain PAO1, LB-PBS medium, absorbance 600 nm, primary screen (AID 1176); also: test concentration not given here; details: P. aeruginosa PAO1 growth/biofilm, A600, 12 h; higher = more signal
[6] = growth modulation of vineyard yeast isolate – strain RM11-1a, OD600, basal, 24 h, primary screen (AID 1177);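 also: cultures grown under basal conditions with no added stressor; test concentration not given here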; details: S. cerevisiae RM11-1a growth, OD600, 24 h; higher = more signal, called active from +8 up or from −8 down
[7] = growth of efflux-deficient E. coli DRC39 – strain DRC39, OD650, 24 h, E. coli filamentation inducers, primary screen (AID 1178);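 also: growth measured as culture turbidity by optical density at 650 nm; test concentration not given here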; details: E. coli DRC39 acrAB, higher = more signal, called active from +8 up or from −8 down
[8] = growth of efflux-deficient E. coli DRC39 – strain DRC39, OD650, 48 h, E. coli filamentation inducers, primary screen (AID 1179);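 also: screen aims at cell division blockers that make cells filament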; details: E. coli DRC39 delta-acrAB growth, higher = more signal, called active from +8 up or from −8 down
[9] = viability profiling in RPMI8226 myeloma cells – cell-based, resazurin fluorescence, basal, 24 h, PK04 Diversity Set, profiling panel (AID 1180); details: higher = more signal;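 also: RPMI8826 multiple myeloma cell line at 5000 cells per well; test concentration not given here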
[10] = biological target: E3 ubiquitin-protein ligase XIAP (Homo sapiens) (UniProt P98170); assay: small molecules binding XIAP protein – biophysical, small-molecule microarray, fluorescence 635 nm, primary screen (AID 1181); details: higher = more signal;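 also: score merges 667 nm emission and signal to noise over triplicate slides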
E3 ubiquitin-protein ligase XIAP (Homo sapiens), sequence (P98170 whole entry, looked up): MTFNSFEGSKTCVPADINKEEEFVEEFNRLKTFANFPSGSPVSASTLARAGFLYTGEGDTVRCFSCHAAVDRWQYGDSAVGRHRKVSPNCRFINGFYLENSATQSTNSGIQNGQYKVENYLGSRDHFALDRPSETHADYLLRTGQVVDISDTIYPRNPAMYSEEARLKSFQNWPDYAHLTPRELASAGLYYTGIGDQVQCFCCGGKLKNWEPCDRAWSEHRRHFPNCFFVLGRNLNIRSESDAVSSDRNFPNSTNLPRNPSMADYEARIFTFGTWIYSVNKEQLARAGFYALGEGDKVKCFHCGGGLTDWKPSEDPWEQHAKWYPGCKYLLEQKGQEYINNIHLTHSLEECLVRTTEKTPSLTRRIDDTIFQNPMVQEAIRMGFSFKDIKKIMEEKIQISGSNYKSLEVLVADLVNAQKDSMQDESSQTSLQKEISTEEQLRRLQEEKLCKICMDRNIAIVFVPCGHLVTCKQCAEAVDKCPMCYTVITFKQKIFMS

Dihydroorotate dehydrogenase (quinone), mitochondrial (Plasmodium falciparum (isolate 3D7)), sequence (Q08210 whole entry, looked up): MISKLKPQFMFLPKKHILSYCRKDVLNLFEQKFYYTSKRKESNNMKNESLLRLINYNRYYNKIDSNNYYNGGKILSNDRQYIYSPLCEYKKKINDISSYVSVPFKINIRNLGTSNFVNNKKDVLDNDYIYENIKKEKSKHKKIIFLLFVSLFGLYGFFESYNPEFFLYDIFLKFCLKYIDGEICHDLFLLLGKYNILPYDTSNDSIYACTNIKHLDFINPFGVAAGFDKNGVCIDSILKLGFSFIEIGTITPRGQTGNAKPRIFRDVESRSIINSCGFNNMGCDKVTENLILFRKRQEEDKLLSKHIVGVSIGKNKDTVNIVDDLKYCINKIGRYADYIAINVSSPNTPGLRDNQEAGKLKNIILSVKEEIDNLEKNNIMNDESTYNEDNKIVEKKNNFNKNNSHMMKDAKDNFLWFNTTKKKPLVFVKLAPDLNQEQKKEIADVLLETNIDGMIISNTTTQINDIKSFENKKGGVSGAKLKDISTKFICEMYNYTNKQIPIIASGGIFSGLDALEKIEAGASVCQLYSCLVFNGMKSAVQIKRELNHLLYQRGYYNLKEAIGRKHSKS

SMILES	z-score [1]	z-score [2]	z-score [3]	composite z-score [4]	z-score [5]	z-score [6]	z-score [7]	z-score [8]	z-score [9]	composite z-score [10]
C=CCN(C(=O)C(c1cccs1)N(C(=O)/C=C\C(=O)O)C(C)(C)CO)C(C)(C)C (centres undefined)	-0.432 and -0.115	-1.64 (inactive) and -0.838 (inactive)	0.626 (inactive) and 0.391 (inactive)	-0.98 (inactive) and -0.499 (inactive)	0.454 (inactive) and -0.0837 (inactive)	-1.86 (inactive) and -1.72 (inactive)	1.97 (inactive) and 0.291 (inactive)	2.07 (inactive) and 0.946 (inactive)	0.356 and 0.366	-0.0669 and 0.0153
C=CCN(CCCCC)C(=O)C1N(C(C)(C)CO)C(=O)C2C(C(=O)O)C3C=CC21O3 (centres undefined)	-0.839 and -0.382	0.579 (inactive) and -0.295 (inactive)	-1.09 (inactive) and -0.64 (inactive)	0.457 (inactive) and -0.446 (inactive)	-0.91 (inactive) and -1.08 (inactive)	-1.01 (inactive) and -1.15 (inactive)	-0.62 (inactive) and 0.193 (inactive)	-0.396 (inactive) and 0.2 (inactive)	-0.725 and -0.827	-0.0387 and -0.245
C[N+](C)(C)CCCCNC(=O)[C@H]1C[C@H]2C(=O)N[C@@H](CCCC[N+](C)(C)C)C(=O)N2[C@H]1c1ccc(O)cc1	-0.168 and 0.0318	0.889 (inactive) and 0.811 (inactive)	-0.531 (inactive) and -0.416 (inactive)	-29.8 (active) and -29.4 (active)	0.227 (inactive) and 2.5 (inactive)	0.659 (inactive) and 0.409 (inactive)	0.0769 (inactive) and -0.869 (inactive)	0.0835 (inactive) and -1.41 (inactive)	-0.891 and -1.06	0.104 and 0.0015
COc1ccc(COC(=O)NN=C2C[C@@H](O)[C@@H](O)[C@@H]3[C@@H]4C(=O)N(C(C)(C)C)C(=O)[C@@H]4CC[C@H]23)cc1	-0.947	-1.8 (inactive)	-0.18 (inactive)	-1.31 (inactive)	0.541 (inactive)	-1.94 (inactive)	-0.21 (inactive)	0.0442 (inactive)	-0.571	-0.0845
C=CCN(Cc1ccccc1)C(=O)C(c1cccs1)N(C(=O)/C=C\C(=O)O)c1c(Cl)cccc1CO (centres undefined)	0.201 and -0.418	-0.0348 (inactive) and -0.539 (inactive)	0.258 (inactive) and -0.385 (inactive)	0.607 (inactive) and 1.16 (inactive)	0.165 (inactive) and -0.208 (inactive)	0.0233 (inactive) and -0.276 (inactive)	0.759 (inactive) and 0.391 (inactive)	-1.34 (inactive) and 0.456 (inactive)	-0.124 and -1	-0.0172 and -0.359
CO[C@@H]1COC(=O)[C@H](Cc2ccccc2)NC(=O)CC=C[C@@H](C)[C@H](OC)COC(=O)[C@@H](C)NC(=O)CC=C[C@H]1C	0.959 and 0.62	-1.78 (inactive) and -1.48 (inactive)	1.27 (inactive) and 0.921 (inactive)	-0.595 (inactive) and -0.614 (inactive)		-1.34 (inactive) and -1.08 (inactive)	0.357 (inactive) and 0.951 (inactive)	0.067 (inactive) and 0.74 (inactive)	1 and -0.289	-0.203 and -0.192
C=C[C@H](OC)[C@@H](O)c1ccc(O)c(F)c1	-0.463 and 0.413	-2.28 (inactive) and -3.3 (inactive)	-0.74 (inactive) and 0.169 (inactive)	-0.697 (inactive) and -0.991 (inactive)	0.614 (inactive) and 0.45 (inactive)	-0.684 (inactive) and -0.0772 (inactive)	0.136 (inactive) and 1.2 (inactive)	0.0056 (inactive) and 1 (inactive)	-0.792 and 0.496	-0.283 and -0.107
COC(=O)[C@@]1(Cc2ccc(OC)cc2)[C@H]2c3cc(C(=O)N(C)C)n(Cc4ccc(O)c(OC)c4)c3C[C@H]2CN1C(=O)c1ccccc1	0.613 and -0.518	1.5 (inactive) and 1.69 (inactive)	-0.475 (inactive) and -1.77 (inactive)	0.243 (inactive) and 0.355 (inactive)	-0.499 (inactive) and -0.347 (inactive)	0.884 (inactive) and 1.29 (inactive)	0.247 (inactive) and 0.423 (inactive)	-0.128 (inactive) and -0.102 (inactive)	0.381 and -2.92	-0.207 and 0.277
C=CCN(Cc1ccccc1)C(=O)C1N(C(C)(C)CO)C(=O)C2C(C(=O)O)C3C=CC21O3 (centres undefined)	-0.767 and 0.937	0.424 (inactive) and -0.874 (inactive)	-0.796 (inactive) and 0.0609 (inactive)	1.25 (inactive) and 0.316 (inactive)	-0.112 (inactive) and -0.193 (inactive)	-1.32 (inactive) and -0.417 (inactive)	-0.0429 (inactive) and 0.296 (inactive)	-0.0639 (inactive) and 0.0039 (inactive)	-0.699 and 0.447	0.0322 and -0.328
